# What was measured:
# Assay in all cases: PBM binding z-score (relative to random genomic background probes); higher = stronger binding; sequences stand for … in GC…GCGATTGACAGCGTAGAATGAAGG
# [1] = test system: FXR:RXRa (NR concentration 270 nM, RXRa partner concentration 90 nM)
# Summary of the method: (§1)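 Binding buffer was PBS pH 7.4 with 2% milk, 0.02% Triton X-100, 1 mM DTT, 0.2 mg/mL BSA and 0.4 mg/ml salmon testes DNA. In it, ligand-free nuclear receptor dimers were incubated 1 h on custom Agilent 4×180K protein-binding microarrays carrying double-stranded probes. Antibodies against each partner (one per run) detected binding, and z-scores were calculated against random background probes after regression normalization of scanned fluorescence.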
# [2] = test system: LXRa:RXRa (NR concentration 270 nM, RXRa partner concentration 90 nM)
# Summary of the method: as §1
# [3] = test system: LXRa homodimer (NR concentration 270 nM)
# Summary of the method: as §1
# [4] = test system: LXRb:RXRa (NR concentration 270 nM, RXRa partner concentration 90 nM)
# Summary of the method: as §1
# [5] = test system: LXRb homodimer (NR concentration 270 nM)
# Summary of the method: as §1
# [6] = test system: PPARa:RXRa (NR concentration 270 nM, RXRa partner concentration 90 nM)
# Summary of the method: as §1
# [7] = test system: PPARg:RXRa (NR concentration 180 nM, RXRa partner concentration 90 nM)
# Summary of the method: as §1
# [8] = test system: PPARg:RXRa 270nM:90nM, anti-RXR (NR concentration 270 nM, RXRa partner concentration 90 nM)
# Summary of the method: as §1
# [9] = test system: PPARg:RXRa 30nM:10nM, anti-RXR (NR concentration 30 nM, RXRa partner concentration 10 nM)
# Summary of the method: as §1
# [10] = test system: PPARg:RXRa 90nM:30nM, anti-RXR (NR concentration 90 nM, RXRa partner concentration 30 nM)
# Summary of the method: as §1
# [11] = test system: PPARg:RXRa DBDmut IVT, anti-RXR (DBD mutation: RXRa K156A/R161A, NR concentration 270 nM, RXRa partner concentration 90 nM)
# Summary of the method: as §1
# [12] = test system: PPARg:RXRa IVT, anti-PPARg (NR concentration 270 nM, RXRa partner concentration 90 nM)
# Summary of the method: as §1
# [13] = test system: PPARg DBDmut:RXRa IVT, anti-PPARg (DBD mutation: PPARg1 K132A/R137A, NR concentration 270 nM, RXRa partner concentration 90 nM)
# Summary of the method: as §1
# [14] = test system: PPARg DBDmut IVT, anti-PPARg (DBD mutation: PPARg1 K132A/R137A, NR concentration 270 nM)
# Summary of the method: as §1
# [15] = test system: PPARg homodimer (NR concentration 180 nM)
# Summary of the method: as §1
# [16] = test system: PXR:RXRa (NR concentration 270 nM, RXRa partner concentration 90 nM)
# Summary of the method: as §1
# [17] = test system: PXR homodimer (NR concentration 270 nM)
# Summary of the method: as §1
# [18] = test system: RARa:RXR (NR concentration 270 nM, RXRa partner concentration 90 nM)
# Summary of the method: as §1
# [19] = test system: RARa homodimer (NR concentration 270 nM)
# Summary of the method: as §1
# [20] = test system: RARb:RXRa (NR concentration 270 nM, RXRa partner concentration 90 nM)
# Summary of the method: as §1
Sequence,PBM binding z-score [1],PBM binding z-score [2],PBM binding z-score [3],PBM binding z-score [4],PBM binding z-score [5],PBM binding z-score [6],PBM binding z-score [7],PBM binding z-score [8],PBM binding z-score [9],PBM binding z-score [10],PBM binding z-score [11],PBM binding z-score [12],PBM binding z-score [13],PBM binding z-score [14],PBM binding z-score [15],PBM binding z-score [16],PBM binding z-score [17],PBM binding z-score [18],PBM binding z-score [19],PBM binding z-score [20]
CGAACTAGGTCATTGACAAGACAGTGAATAGTAA,3.79,2.42,0.115,2.04,-0.0491,4.5,7.38,6.17,3.72,5.54,8.29,8.45,3.1,1.15,0.882,1.26,0.00701,1.79,0.336,3.61
ACTAGAAGGCCAAGTTTGGGTCACTCAAACAAAG,0.681,0.517,-0.0475,0.902,-0.474,1.52,0.293,0.723,-0.386,0.134,0.0334,1.25,-0.516,-0.287,0.742,1.2,-0.219,2.15,-0.267,2.71
ATACCAAGGTGATCGTGGGGTCGTTGATACTAAC,1.56,1.27,0.187,2.56,0.143,2.42,0.805,0.876,0.0671,0.468,0.765,1.54,0.837,0.583,1.5,3.05,1.11,2.65,0.577,1.33
TCATATAGATAAAAGGTGAAAGTCGGTGTGGTAA,1.52,1.57,0.231,1.67,-0.152,3.28,3.63,5.16,5.42,5.56,3.23,2.25,0.674,0.805,1.56,1.12,0.535,1.83,1.65,1.73
CCGAGTAGGTTATGGGGCATTCCGGCAACGGTGA,0.0637,0.227,-0.224,0.574,-0.279,1.97,3.05,4.51,1.83,3.99,3.2,3.14,0.204,-0.0547,0.995,-0.218,-0.17,0.0767,0.0897,0.966
GTACCAAGGTGAATAGGGCGTTGATGAGTAGGCG,0.407,0.248,-0.214,-0.0331,-0.614,1.22,1.02,0.756,-0.0867,0.088,1.79,2.39,0.11,-0.0449,0.629,-0.0283,0.127,0.434,0.194,1.5
TCTTGTAGATCTACAGGAGGTTAAGAAAGATCGA,-0.0507,1.18,0.0906,1.05,-0.353,1.13,0.0555,1.06,2.09,1.48,0.98,0.28,0.42,1.12,-0.349,0.739,-0.569,0.866,-0.41,0.172
